Records with an inconclusive call do not appear. Unmarked numbers belong to inactive results. Activity calls are given as the source filed them. Calls follow the shape of the dose curve; as a rule, active = well fitted inhibition curve with a large enough effect in the repeat runs; inconclusive = weak or mixed curves; inactive = no such curve, though single readings can be large or run the other way.
The compounds below were run against Cytochrome P450 2C9 (Homo sapiens) (UniProt P11712) (assay: Cytochrome P450 Family 2 Subfamily C Member 9 (CYP2C9) small molecule antagonists: luciferase reporter qHTS assay (AID 1671198)). Details: P450-Glo CYP2C9 enzyme assay, luciferin luminescence; series mostly up to 115 µM; activity change, negative = inhibition: at the top concentration.
Sequence of Cytochrome P450 2C9 (Homo sapiens) (P11712 whole entry, looked up): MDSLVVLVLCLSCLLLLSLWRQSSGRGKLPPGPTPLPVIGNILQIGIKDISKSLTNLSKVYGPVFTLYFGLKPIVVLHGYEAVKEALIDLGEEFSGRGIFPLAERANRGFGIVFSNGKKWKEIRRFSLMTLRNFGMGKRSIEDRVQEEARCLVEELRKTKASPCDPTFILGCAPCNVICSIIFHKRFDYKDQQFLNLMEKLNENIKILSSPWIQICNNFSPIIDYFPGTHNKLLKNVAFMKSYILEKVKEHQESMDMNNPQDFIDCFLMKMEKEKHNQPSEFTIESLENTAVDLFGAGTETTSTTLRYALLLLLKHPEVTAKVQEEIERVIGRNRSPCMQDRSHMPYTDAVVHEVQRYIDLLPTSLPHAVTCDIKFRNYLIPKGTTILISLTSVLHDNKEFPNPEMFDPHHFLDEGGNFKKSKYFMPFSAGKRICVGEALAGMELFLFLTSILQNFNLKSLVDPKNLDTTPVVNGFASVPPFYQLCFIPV
Outline: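 P450-Glo proluciferin substrate with CYP2C9 enzyme; 10 min RT preincubation, then NADPH regeneration 1 h at 37C; luciferin detection reagent 20 min RT, luminescence in relative luminescence units.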
C=COCCOCCOCCOC=C was tested, and the “activity change, negative = inhibition” value was -13.6%.
With CC(C)N(c1ccccc1)C(C)C the “activity change, negative = inhibition” value was -11%.
For CC(C)CC(C)CC(C)CC(C)COC(=O)c1ccccc1C(=O)OCC(C)CC(C)CC(C)CC(C)C (stereo not drawn), the Potency was 58.7 µM (active).
C[C@H](CCC(=O)O)[C@H]1CC[C@H]2[C@@H]3C(=O)C[C@@H]4CC(=O)CC[C@]4(C)[C@H]3CC(=O)[C@]12C was tested, and the “activity change, negative = inhibition” value was 0.694% [at 53 µM].
With CC(C)NCC(O)COc1ccc(COCCOC(C)C)cc1 (stereo not drawn) the “activity change, negative = inhibition” value was 3.92% [at 53 µM].
CC(C)CCCCOC(=O)c1ccccc1C(=O)OCCCCC(C)C was tested, and the Potency was 17.9 µM (active).
With CC(C)C(=O)OCc1cccc(OC(=O)[C@@H]2N3C(=O)[C@@H](NC(=O)Cc4ccccc4)[C@H]3SC2(C)C)c1 the Potency was 12.3 µM (active).
For c1ccc2c(c1)ccc1c3ccccc3ccc21, the “activity change, negative = inhibition” value was -11.7% [at 53 µM].
CC(=C(CCOC(=O)C(C)C)SSC(CCOC(=O)C(C)C)=C(C)N(C=O)Cc1cnc(C)nc1N)N(C=O)Cc1cnc(C)nc1N was tested, and the “activity change, negative = inhibition” value was -7.85% [at 53 µM].
In the case of Cc1[nH]cnc1-c1ccc(Cl)cc1, the Potency is reported as 15.5 µM (active).
CCCCCCN was tested, and the “activity change, negative = inhibition” value was -0.626%.
COc1ccc(S(=O)(=O)N2c3ccc(Cl)cc3[C@@](O)(c3ccccc3Cl)[C@H]2C(=O)N2CCC[C@@H]2C(N)=O)cc1OC was tested, and the Potency was 17.4 µM (active).
With CC(=O)CCCCn1c(=O)c2c(ncn2C)n(C)c1=O the “activity change, negative = inhibition” value was 2.84% [at 53 µM].
NNc1nnc(NN)c2ccccc12 was tested, and the Potency was 34.7 µM (active).
In the case of O=C(CCN1CCN(CCO)CC1)N1c2ccccc2Sc2ccc(C(F)(F)F)cc21, the “activity change, negative = inhibition” value is reported as -11.4% [at 53 µM].
CCCN1C[C@H](CSC)C[C@@H]2c3cccc4[nH]cc(c34)C[C@H]21 was tested, and the “activity change, negative = inhibition” value was -19.7% [at 53 µM].
O=C(OCC(O)CO)c1ccccc1Nc1ccnc2c(C(F)(F)F)cccc12 (stereo not drawn) was tested, and the Potency was 9.77 µM (active).
For Cc1cc2cc3c(C)cc(=O)oc3c(C)c2o1, the “activity change, negative = inhibition” value was -7.88% [at 53 µM].

These compounds were tested against Cytochrome P450 1A2 (Homo sapiens) (UniProt P05177) (assay: Cytochrome P450 Family 1 Subfamily A Member 2 (CYP1A2) small molecule antagonists: luciferase reporter qHTS assay (AID 1671199)). Details: P450-Glo CYP1A2 enzyme, luciferin luminescence, 1 h; series mostly up to 53 µM; activity change, negative = inhibition: at the top concentration.
Sequence of Cytochrome P450 1A2 (Homo sapiens) (P05177 whole entry, looked up): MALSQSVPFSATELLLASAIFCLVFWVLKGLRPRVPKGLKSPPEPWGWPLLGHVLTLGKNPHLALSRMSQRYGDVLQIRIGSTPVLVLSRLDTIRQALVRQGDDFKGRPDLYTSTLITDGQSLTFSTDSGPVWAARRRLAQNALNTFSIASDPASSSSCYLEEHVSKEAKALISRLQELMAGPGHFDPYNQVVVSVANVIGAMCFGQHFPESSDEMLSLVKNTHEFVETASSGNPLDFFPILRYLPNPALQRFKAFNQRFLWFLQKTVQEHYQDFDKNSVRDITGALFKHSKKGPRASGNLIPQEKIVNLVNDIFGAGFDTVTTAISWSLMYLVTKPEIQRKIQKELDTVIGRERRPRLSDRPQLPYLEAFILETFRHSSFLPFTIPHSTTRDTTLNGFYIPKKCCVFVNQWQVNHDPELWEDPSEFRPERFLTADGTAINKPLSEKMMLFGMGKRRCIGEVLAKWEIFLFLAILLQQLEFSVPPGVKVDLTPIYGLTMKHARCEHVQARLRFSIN
Outline: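 Quantitative high-throughput format using the P450-Glo CYP1A2 system. Reaction initiated by NADPH regeneration solution, 1 h at room temperature, then stopped with detection reagent; luminescence measured 20 min later.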
With COc1ccc2nc(SCc3ncc(C)c(OC)c3C)[nH]c2c1 the Potency was 15.5 µM (active).
COc1ccc2c(c1)C(=O)N(CCc1ccc(S(=O)(=O)NC(=O)NC3CCCCC3)cc1)C(=O)C2(C)C was tested, and the “activity change, negative = inhibition” value was 17.4%.
In the case of O=C(OCC1(COC(=O)c2cccnc2)CCCC(COC(=O)c2cccnc2)(COC(=O)c2cccnc2)C1O)c1cccnc1, the “activity change, negative = inhibition” value is reported as 5.63%.
CCOCCOC(=O)/C=C/c1ccc(OC)cc1 was tested, and the Potency was 7.76 µM (active).
CNC(=O)[C@H]1O[C@@H](n2cnc3c(NCc4cc(Cl)ccc4OCc4cc(C)no4)ncnc32)[C@H](O)[C@@H]1N was tested, and the “activity change, negative = inhibition” value was -15.1% [at 115 µM].
With CN(CCOc1ccc(NS(C)(=O)=O)cc1)CCc1ccc(NS(C)(=O)=O)cc1 the “activity change, negative = inhibition” value was 0.313%.
For CCCCNC1CC(C)(C)NC(C)(C)C1, the “activity change, negative = inhibition” value was -16% [at 115 µM].
With O=C(NCCN1CCOCC1)c1ccc(Cl)cc1 the “activity change, negative = inhibition” value was -14.1%.
In the case of COc1ccc2c(c1OC)C(=O)O[C@@H]2[C@H]1c2c(cc3c(c2OC)OCO3)CCN1C, the “activity change, negative = inhibition” value is reported as -9.21%.
Nc1nnc(-c2cccc(Cl)c2Cl)c(N)n1 was tested, and the “activity change, negative = inhibition” value was -1.03%.
For CC(N)C(=O)OC(C)(C)Cc1ccc(Cl)cc1 (stereo not drawn), the Potency was 1.38 µM (active).
In the case of O=C(Nc1ccc(Cl)c(Cl)c1)C1CC1, the Potency is reported as 0.456 µM (active).
In the case of CN(C)c1ccc(C=O)cc1, the Potency is reported as 35.6 µM (active).
With Cc1ccc(S(=O)(=O)O)c(C)c1 the “activity change, negative = inhibition” value was -10.4% [at 115 µM].
In the case of CC1(C)S[C@@H]2[C@H](N=CN3CCCCCC3)C(=O)N2[C@H]1C(=O)O, the “activity change, negative = inhibition” value is reported as -5.56%.
In the case of O=C1CCCC(=O)O1, the “activity change, negative = inhibition” value is reported as -27.6% [at 115 µM].
C=CCCCCCCCCCCCC was tested, and the “activity change, negative = inhibition” value was -10% [at 115 µM].
O=C1c2cccc3c2[C@H](CCC3)CN1[C@@H]1CN2CCC1CC2 was tested, and the “activity change, negative = inhibition” value was 8.85%.
In the case of C=COCCOCCOCCOC=C, the Potency is reported as 35.6 µM (active).
For CC(C)N(c1ccccc1)C(C)C, the “activity change, negative = inhibition” value was -27.7% [at 115 µM].
CC(C)CC(C)CC(C)CC(C)COC(=O)c1ccccc1C(=O)OCC(C)CC(C)CC(C)CC(C)C (stereo not drawn) was tested, and the Potency was 65.9 µM (active).
For C[C@H](CCC(=O)O)[C@H]1CC[C@H]2[C@@H]3C(=O)C[C@@H]4CC(=O)CC[C@]4(C)[C@H]3CC(=O)[C@]12C, the “activity change, negative = inhibition” value was 11.7%.
CC(C)NCC(O)COc1ccc(COCCOC(C)C)cc1 (stereo not drawn) was tested, and the “activity change, negative = inhibition” value was 15.4%.
With CC(C)CCCCOC(=O)c1ccccc1C(=O)OCCCCC(C)C the Potency was 17.9 µM (active).
For CC(C)C(=O)OCc1cccc(OC(=O)[C@@H]2N3C(=O)[C@@H](NC(=O)Cc4ccccc4)[C@H]3SC2(C)C)c1, the “activity change, negative = inhibition” value was 1.64%.
For c1ccc2c(c1)ccc1c3ccccc3ccc21, the Potency was 0.725 µM (active).
CC(=C(CCOC(=O)C(C)C)SSC(CCOC(=O)C(C)C)=C(C)N(C=O)Cc1cnc(C)nc1N)N(C=O)Cc1cnc(C)nc1N was tested, and the “activity change, negative = inhibition” value was 6.77%.
Cc1[nH]cnc1-c1ccc(Cl)cc1 was tested, and the Potency was 2.19 µM (active).
With CCCCCCN the “activity change, negative = inhibition” value was -5.16% [at 115 µM].
In the case of COc1ccc(S(=O)(=O)N2c3ccc(Cl)cc3[C@@](O)(c3ccccc3Cl)[C@H]2C(=O)N2CCC[C@@H]2C(N)=O)cc1OC, the “activity change, negative = inhibition” value is reported as 5.52%.

Reference: PubChem BioAssay (Tox21)
% is scaled to controls: 0 for no effect and ±100 for the full control effect; potency is read from the fitted curve at half-maximal effect.
Also: nearly all actives have a fitted effect of over 50% in size.
